Experimental data from PubChem BioAssay (NCI).
About 83,000 compounds went through this panel and 20% of them were active in at least one assay; those are over-represented in the sample as a whole.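 Plates (96-well) were seeded with cells, treated with compound at one concentration, and incubated for 48 hours before percent growth was determined.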 Values without a mark were called inactive. Activity calls are given as the source filed them. How the source made its calls: active means growth percent below 10; inactive means the rest.

tested on: CCRF-CEM leukemia; experiment: NCI-60 one-dose screen, 48 h (100 = growth as untreated, 0 = no growth, -100 = all killed); conditions: 10 µM unless noted

Question: `O=C(O)CNC1=C(Cl)C(=O)c2ccccc2C1=O` was tested. Which growth did it give?
Answer: 91.4%

Question: `CCCCCC(=O)OCC(=O)O[C@@H]1C[C@]2(C(C)C)O[C@@]1(C)[C@@H]1CC[C@@H](C)[C@H]1[C@@H]2OC(=O)/C=C/c1ccccc1` was tested. Which growth did it give?
Answer: 59.7%

Question: Which growth does the source give for `CN1C(=O)/C(=C/c2ccc(C(=O)Nc3ncc(Cc4ccc(Cl)cc4)s3)cc2)SC1=S` here?
Answer: 55.5%

Question: With `C#CCOc1ccc2ncnc(Nc3cccc(NC(=O)C=C)c3)c2c1` as the compound, how does the growth read?
Answer: 79.9%

Question: For `CN(CCOc1ccc(C#N)cc1)CCOc1ccc(C#N)cc1`, which growth is on record?
Answer: -84.4% (active)

Question: With `CCOC(=O)c1c(NC(=O)c2ccc(C(C)C)cc2)sc2c(CN(C)C)c(O)ccc12` as the compound, how does the growth read?
Answer: 8.75% (active)

Question: Which growth does the source give for `COC(=O)c1c2c(c[n+]([O-])c1C)C(=O)C(NCc1ccccc1)=CC2=O` here?
Answer: 2.92% (active)

Question: For `Nc1ncnc2c1N=C(c1ccc3c(c1)OCO3)CC(c1ccc([N+](=O)[O-])cc1)N2` (configuration not stated), which growth is on record?
Answer: 39.3%

Question: Which growth does the source give for `N#C/C(=C/c1ccc([N+](=O)[O-])cc1)n1nnc2cc(F)c(F)cc21` here?
Answer: 15.1%

Question: How did the growth turn out when `CCN1CCN(c2cc(C(=O)Nc3nc(-c4cc(OC)c(OC)c(OC)c4)cs3)cc(C(F)(F)F)c2)CC1` was run?
Answer: 59%

Question: How did the growth turn out when `CN1CCN(c2ccc(C(=O)Nc3cccc(C#Cc4cccc5[nH]nc(N)c45)c3)cc2C(F)(F)F)CC1` was run?
Answer: -25.3% (active)

Question: With `CN1CCN(c2ccc(NC(=O)c3cncnc3Nc3ccc(OCc4ccccn4)c(Cl)c3)cc2)CC1` as the compound, how does the growth read?
Answer: 11.2%

Question: How did the growth turn out when `c1ccc(CNc2c3ccccc3nc3ccccc23)cc1` was run?
Answer: 39%

Question: For `C/C(=N\NC(=O)c1ccccc1O)c1cccc(/C(C)=N/NC(=O)c2ccccc2O)n1`, which growth is on record?
Answer: 21.8%

Question: `N#Cc1c(NC(=O)c2ccccc2)sc2c1CCC(=O)C2` was tested. Which growth did it give?
Answer: 7.52% (active)

Question: With `CCO/C=N/C1=C(C#N)C(c2ccc(OC)cc2)c2sc3c(F)cccc3c2O1` (configuration not stated) as the compound, how does the growth read?
Answer: 12.2%

Question: Which growth does the source give for `O=C(CI)NC1Oc2ccccc2-c2oc(=O)c(-c3ccccc3)cc21` (configuration not stated) here?
Answer: -23.4% (active)

Question: For `Brc1ccc2[nH]cc(-c3nonc3-c3c[nH]c4ccccc34)c2c1`, which growth is on record?
Answer: 38.8%

Question: Which growth does the source give for `Fc1ccc2[nH]cc(-c3nonc3-c3c[nH]c4ccc(Br)cc34)c2c1` here?
Answer: 26%

Question: For `N#CC1C=CN(CC(N)=O)c2ccc3cccnc3c21` (configuration not stated), which growth is on record?
Answer: 78%

Question: How did the growth turn out when `CCOC(=O)CSc1ncnc2c1c(-c1ccccc1)c(-c1ccccc1)n2-c1ccc(C)cc1` was run?
Answer: 67%

Question: For `O=C(Cn1c2c(c3ccccc31)CCCC2)Nc1ccc(-c2nc3ccccc3s2)cc1`, which growth is on record?
Answer: 93.2%

Question: How did the growth turn out when `CC(C)=CCC[C@](C)(O)[C@H]1CC[C@]2(C)[C@@H]1CC[C@@H]1[C@@]3(C)Cc4nccnc4C(C)(C)[C@@H]3CC[C@]12C` was run?
Answer: 68.4%

Question: Which growth does the source give for `COc1cc2oc(-c3cccc(NC(=O)c4cccc(Br)c4)c3)cc(=O)c2c(OC)c1OC` here?
Answer: 30.3%

Question: With `O=C(Nc1nc2ccc(F)cc2s1)c1cccnc1Nc1ccc(Cl)cc1` as the compound, how does the growth read?
Answer: 5.11% (active)

Question: `Nc1c(C(=O)Nc2ccncc2)sc2nc3c(cc12)CCCCCC3` was tested. Which growth did it give?
Answer: 68.1%

Question: Which growth does the source give for `CC1(C)c2[nH]c3ccccc3c2C[C@]2(C)[C@H]3CC=C4[C@@H]5C[C@@](C)(C(N)=O)CC[C@]5(C)CC[C@@]4(C)[C@]3(C)CC[C@@H]12` here?
Answer: 54.7%

tested on: MOLT-4 leukemia; experiment: as above; conditions: 10 µM unless noted

Question: With `COc1cc(CNS(=O)(=O)c2ccc(C)cc2)ccc1OCc1cn(-c2ccc(Br)cc2)nn1` as the compound, how does the growth read?
Answer: 101%

Question: For `Cc1ccc(Cl)cc1Nc1nc(C(F)(F)F)ccc1C(=O)N/N=C/c1cccnc1`, which growth is on record?
Answer: 3.8% (active)

Question: Which growth does the source give for `COc1cc2c(c(OC)c1OC)-c1ccc(OC)c(=O)cc1[C@@H](NC(=O)CCl)CC2` here?
Answer: 20.9%

Question: `Fc1ccc(Nc2nc3nonc3nc2Nc2ccc(I)cc2)cc1` was tested. Which growth did it give?
Answer: -35.7% (active)

Question: `CO[C@H]1/C=C(/C)CCC[C@H](C)[C@H](O)[C@@H](C)C(=O)C(C)(C)[C@@H](O)CC(=O)O[C@@H]1/C(C)=C/c1csc(C)n1` was tested. Which growth did it give?
Answer: 14.6%

Question: With `COCCn1c(-c2csc(-c3cn(C)c4ccc(OC)cc34)n2)cc2cccnc21` as the compound, how does the growth read?
Answer: 54.4%

Question: Which growth does the source give for `CCNc1nc(-c2ccc(Cl)c(OC)c2)c(-c2ccnc(NCCCNS(=O)(=O)c3ccc(Cl)cc3)n2)s1` here?
Answer: 22.2%

Question: Which growth does the source give for `O=C1COCCN1c1ccc(Nc2nc(Cl)nc(OCc3cn(Cc4ccccc4)nn3)n2)cc1` here?
Answer: 62%

Question: `N#Cc1c(-c2ccc(Cl)cc2)nc(SCC(=O)NC2=NN=C(c3ccccc3)CS2)[nH]c1=O` was tested. Which growth did it give?
Answer: 90.4%

Question: With `Cc1cc2c(O)c(-c3cccc(Cl)c3)c3sc(=O)oc3c2cc1C` as the compound, how does the growth read?
Answer: 45.8%

Question: For `CC1=C(CCC(C)N(C)Cc2ccc(OCCCN3CCCC3)cc2)C(C)(C)CCC1` (configuration not stated), which growth is on record?
Answer: -24.2% (active)

Question: With `N#Cc1cccc(-c2c(-c3ccc4ccccc4c3)oc3ccccc3c2=O)c1` as the compound, how does the growth read?
Answer: 31%

Question: How did the growth turn out when `Cc1nc2sc(C(=O)Nc3ccccc3)c(N)c2cc1C(=O)c1ccccc1` was run?
Answer: 31.6%

Question: How did the growth turn out when `O=C(O)CNC1=C(Cl)C(=O)c2ccccc2C1=O` was run?
Answer: 100%

Question: Which growth does the source give for `CCCCCC(=O)OCC(=O)O[C@@H]1C[C@]2(C(C)C)O[C@@]1(C)[C@@H]1CC[C@@H](C)[C@H]1[C@@H]2OC(=O)/C=C/c1ccccc1` here?
Answer: 72.1%

Question: For `CN1C(=O)/C(=C/c2ccc(C(=O)Nc3ncc(Cc4ccc(Cl)cc4)s3)cc2)SC1=S`, which growth is on record?
Answer: 46.8%

Question: With `C#CCOc1ccc2ncnc(Nc3cccc(NC(=O)C=C)c3)c2c1` as the compound, how does the growth read?
Answer: 60.6%

Question: `CN(CCOc1ccc(C#N)cc1)CCOc1ccc(C#N)cc1` was tested. Which growth did it give?
Answer: 94.4%

Question: `CCOC(=O)c1c(NC(=O)c2ccc(C(C)C)cc2)sc2c(CN(C)C)c(O)ccc12` was tested. Which growth did it give?
Answer: -21% (active)

Question: How did the growth turn out when `COC(=O)c1c2c(c[n+]([O-])c1C)C(=O)C(NCc1ccccc1)=CC2=O` was run?
Answer: -29.4% (active)

Question: How did the growth turn out when `Nc1ncnc2c1N=C(c1ccc3c(c1)OCO3)CC(c1ccc([N+](=O)[O-])cc1)N2` (configuration not stated) was run?
Answer: 99.3%

Question: With `N#C/C(=C/c1ccc([N+](=O)[O-])cc1)n1nnc2cc(F)c(F)cc21` as the compound, how does the growth read?
Answer: 38.6%

Question: `CCN1CCN(c2cc(C(=O)Nc3nc(-c4cc(OC)c(OC)c(OC)c4)cs3)cc(C(F)(F)F)c2)CC1` was tested. Which growth did it give?
Answer: 43.9%

Question: Which growth does the source give for `CN1CCN(c2ccc(C(=O)Nc3cccc(C#Cc4cccc5[nH]nc(N)c45)c3)cc2C(F)(F)F)CC1` here?
Answer: -56.3% (active)

Question: With `CN1CCN(c2ccc(NC(=O)c3cncnc3Nc3ccc(OCc4ccccn4)c(Cl)c3)cc2)CC1` as the compound, how does the growth read?
Answer: 8.56% (active)

Question: For `c1ccc(CNc2c3ccccc3nc3ccccc23)cc1`, which growth is on record?
Answer: 15.5%

Question: `C/C(=N\NC(=O)c1ccccc1O)c1cccc(/C(C)=N/NC(=O)c2ccccc2O)n1` was tested. Which growth did it give?
Answer: 24.5%

Question: `N#Cc1c(NC(=O)c2ccccc2)sc2c1CCC(=O)C2` was tested. Which growth did it give?
Answer: 8.12% (active)

Question: Which growth does the source give for `CCO/C=N/C1=C(C#N)C(c2ccc(OC)cc2)c2sc3c(F)cccc3c2O1` (configuration not stated) here?
Answer: 24.5%

Question: With `O=C(CI)NC1Oc2ccccc2-c2oc(=O)c(-c3ccccc3)cc21` (configuration not stated) as the compound, how does the growth read?
Answer: -25.8% (active)

Question: How did the growth turn out when `Brc1ccc2[nH]cc(-c3nonc3-c3c[nH]c4ccccc34)c2c1` was run?
Answer: 27%

Question: For `Fc1ccc2[nH]cc(-c3nonc3-c3c[nH]c4ccc(Br)cc34)c2c1`, which growth is on record?
Answer: 16.7%

Question: How did the growth turn out when `N#CC1C=CN(CC(N)=O)c2ccc3cccnc3c21` (configuration not stated) was run?
Answer: 98%

Question: For `CCOC(=O)CSc1ncnc2c1c(-c1ccccc1)c(-c1ccccc1)n2-c1ccc(C)cc1`, which growth is on record?
Answer: 67.4%

Question: With `O=C(Cn1c2c(c3ccccc31)CCCC2)Nc1ccc(-c2nc3ccccc3s2)cc1` as the compound, how does the growth read?
Answer: 98.8%

Question: How did the growth turn out when `CC(C)=CCC[C@](C)(O)[C@H]1CC[C@]2(C)[C@@H]1CC[C@@H]1[C@@]3(C)Cc4nccnc4C(C)(C)[C@@H]3CC[C@]12C` was run?
Answer: 66.7%

Question: With `COc1cc2oc(-c3cccc(NC(=O)c4cccc(Br)c4)c3)cc(=O)c2c(OC)c1OC` as the compound, how does the growth read?
Answer: 41.7%

Question: How did the growth turn out when `O=C(Nc1nc2ccc(F)cc2s1)c1cccnc1Nc1ccc(Cl)cc1` was run?
Answer: 16.6%

Question: Which growth does the source give for `Nc1c(C(=O)Nc2ccncc2)sc2nc3c(cc12)CCCCCC3` here?
Answer: 70.3%

Question: With `CC1(C)c2[nH]c3ccccc3c2C[C@]2(C)[C@H]3CC=C4[C@@H]5C[C@@](C)(C(N)=O)CC[C@]5(C)CC[C@@]4(C)[C@]3(C)CC[C@@H]12` as the compound, how does the growth read?
Answer: 51.2%
